Assay results published in PubChem BioAssay (NCI).
The panel holds about 79,000 compounds, 15% with a hit somewhere; the sample as a whole holds those more often. Values without a mark were called inactive. Activity calls are given as the source filed them. No stated cut-off is given here; in the data, active means growth inhibition above about 70%; inactive means the rest.

How the values were obtained:
[1] = NCI Yeast Anticancer Drug Screen. Data for the rad52 strain (AID 147);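 further: 0% = growth of vehicle-treated control cultures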; settings: S. cerevisiae rad52 mutant growth inhibition, stronger effect = higher value
Method in brief: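 Here a repair-compromised yeast strain receives each compound; its growth is then quantified and normalised to vehicle-only controls.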

[2] = NCI Yeast Anticancer Drug Screen. Data for the wt1 strain (AID 149);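 further: 0% = growth of vehicle-treated wt1 cultures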; settings: S. cerevisiae wt1 strain (SPY 50644) growth inhibition, stronger effect = higher value
Method in brief: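 Growth inhibition read against vehicle controls after compound exposure of the wt1 yeast strain.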

[3] = NCI Yeast Anticancer Drug Screen. Data for the rad50EPP+ strain (AID 151);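 further: 0% = growth of vehicle-treated control cultures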; settings: S. cerevisiae rad50 mutant strain, stronger effect = higher value
Method in brief: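 Read-out is yeast growth inhibition relative to vehicle; cells used were the rad50EPP+ strain.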

[4] = NCI Yeast Anticancer Drug Screen. Data for the mgt1 strain (AID 153); settings: S. cerevisiae mgt1 mutant growth inhibition, stronger effect = higher value
Method in brief: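 Measured: inhibition of mgt1 yeast growth by compound, normalized to vehicle-treated cultures.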

[5] = NCI Yeast Anticancer Drug Screen. Data for the rad50 strain (AID 155);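 further: 0% = growth of vehicle-only cultures of the same strain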; settings: S. cerevisiae rad50 strain growth inhibition, stronger effect = higher value
Method in brief: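 Readout: growth inhibition relative to vehicle-treated cultures. Compound exposure was carried out in a genetically defined yeast strain deficient in DNA damage repair.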

[6] = NCI Yeast Anticancer Drug Screen. Data for the mec2-1 strain (AID 157); settings: S. cerevisiae mec2-1 strain, stronger effect = higher value
Method in brief: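 Using mec2-1 yeast: add compound, measure growth, express inhibition versus vehicle-treated cultures.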

[7] = NCI Yeast Anticancer Drug Screen. Data for the rad14 strain (AID 159);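 further: 0% = growth of vehicle-treated control cultures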; settings: S. cerevisiae rad14 strain growth inhibition, stronger effect = higher value
Method in brief: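 Growth inhibition vs vehicle controls; genetically altered yeast strain (DNA damage repair defect) treated with test compounds.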

[8] = NCI Yeast Anticancer Drug Screen. Data for the sgs1 mgt1 strain (AID 161);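 further: 0% = growth of cultures given vehicle only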; settings: S. cerevisiae sgs1 mgt1 strain, stronger effect = higher value
Method in brief: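 Yeast cells carrying a defined DNA-repair defect were exposed to test compounds. Growth inhibition was measured relative to vehicle-treated controls.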

[9] = NCI Yeast Anticancer Drug Screen. Data for the CLN2oe strain (AID 163);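 further: 0% = growth of vehicle-only control cultures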; settings: S. cerevisiae CLN2oe strain, stronger effect = higher value
Method in brief: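 Whole-cell yeast growth assay. A strain engineered for altered cell-cycle control received compound, and inhibition relative to vehicle-treated cultures was recorded.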

[10] = NCI Yeast Anticancer Drug Screen. Data for the cln2 rad14 strain (AID 165);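 further: 0% = growth equal to vehicle treated cultures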; settings: S. cerevisiae cln2 rad14 strain, stronger effect = higher value
Method in brief: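 Yeast strain cln2 rad14, bearing defects in cell cycle control and DNA repair, serves as the test system; values reflect growth inhibition compared with vehicle.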

[11] = NCI Yeast Anticancer Drug Screen. Data for the bub3 strain (AID 167); settings: S. cerevisiae bub3 mutant strain, stronger effect = higher value
Method in brief: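 Readout: yeast growth inhibition, expressed relative to vehicle-only wells. The test organism is a mutant strain from a panel with lesions in DNA repair or checkpoint genes.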

[12] = NCI Yeast Anticancer Drug Screen. Data for the wt2 strain (AID 169);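 further: 0% = growth of vehicle-treated yeast cultures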; settings: S. cerevisiae wt2 strain growth inhibition, stronger effect = higher value
Method in brief: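 Treated yeast vs. vehicle-treated yeast: growth inhibition determined.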

[13] = NCI Yeast Anticancer Drug Screen. Data for the mlh1 strain (AID 171);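 further: 0% = growth of vehicle-treated control cultures of the same strain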; settings: S. cerevisiae mlh1 strain growth inhibition, stronger effect = higher value
Method in brief: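 A yeast strain with a defined genetic lesion serves as the test organism. Cultures receive compound or vehicle, and growth is measured.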

[14] = NCI Yeast Anticancer Drug Screen. Data for the sgs1 strain (AID 173);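 further: 0% = growth of vehicle-only control cultures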; settings: S. cerevisiae sgs1 mutant, stronger effect = higher value
Method in brief: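 A genetically defined yeast mutant is incubated with the test compound, and its growth is compared to that of the same strain given vehicle.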

[15] = NCI Yeast Anticancer Drug Screen. Data for the mlh1 rad18 strain (AID 175); settings: S. cerevisiae mlh1 rad18 strain growth inhibition, stronger effect = higher value
Method in brief: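 Steps: expose repair-defective yeast to compound; measure growth; express inhibition against vehicle-treated controls.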

[16] = NCI Yeast Anticancer Drug Screen. Data for the rad18 strain (AID 177); settings: S. cerevisiae rad18 mutant growth inhibition, stronger effect = higher value
Method in brief: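 Measured value is growth inhibition of a yeast strain bearing a DNA repair alteration, referenced to vehicle-treated cells.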

[17] = at 5.0 µM (retest, dose inferred, filed as 0.5)
[18] = at 50.0 µM (retest, dose inferred, filed as 5.0)

Compound: CC1=NOC(=O)/C1=C/c1ccc2c(c1)OCO2
- growth inhibition ([1]; at 1.2 µM): 0%
- growth inhibition ([1]; at 3.7 µM): 4%
- growth inhibition ([1]; at 11.0 µM): 17%
- growth inhibition ([1]; at 33.0 µM): 32%
- growth inhibition ([1]; at 100.0 µM): 39%
- growth inhibition ([2]; at 1.2 µM): 5%
- growth inhibition ([2]; at 3.7 µM): 0%
- growth inhibition ([2]; at 11.0 µM): 2%
- growth inhibition ([2]; at 33.0 µM): 6%
- growth inhibition ([2]; at 100.0 µM): 13%
- growth inhibition ([3]; at 1.2 µM): 6%
- growth inhibition ([3]; at 3.7 µM): 5%
- growth inhibition ([3]; at 11.0 µM): 41%
- growth inhibition ([3]; at 33.0 µM): 47%
- growth inhibition ([3]; at 100.0 µM): 87% (active)
- growth inhibition ([4]; at 1.2 µM): -4%
- growth inhibition ([4]; at 3.7 µM): 1%
- growth inhibition ([4]; at 11.0 µM): 1%
- growth inhibition ([4]; at 33.0 µM): -10%
- growth inhibition ([4]; at 100.0 µM): 9%
- growth inhibition ([5]; at 1.2 µM): 1%
- growth inhibition ([5]; at 3.7 µM): 3%
- growth inhibition [5, 17]: 0%
- growth inhibition ([5]; at 11.0 µM): 26%
- growth inhibition ([5]; at 33.0 µM): 49%
- growth inhibition [5, 18]: 24%
- growth inhibition ([5]; at 50.0 µM): 82.2% (active)
- growth inhibition ([5]; at 100.0 µM): 59%
- growth inhibition ([6]; at 1.2 µM): 0%
- growth inhibition ([6]; at 3.7 µM): -1%
- growth inhibition [6, 17]: 13%
- growth inhibition ([6]; at 11.0 µM): 10%
- growth inhibition ([6]; at 33.0 µM): 12%
- growth inhibition [6, 18]: 83% (active)
- growth inhibition ([6]; at 50.0 µM): 78.6% (active)
- growth inhibition ([6]; at 100.0 µM): 28%
- growth inhibition ([7]; at 1.2 µM): 2%
- growth inhibition ([7]; at 3.7 µM): 2%
- growth inhibition ([7]; at 11.0 µM): 7%
- growth inhibition ([7]; at 33.0 µM): 11%
- growth inhibition ([7]; at 100.0 µM): 29%
- growth inhibition [8, 17]: 23%
- growth inhibition [8, 18]: 58%
- growth inhibition ([8]; at 50.0 µM): 65.5%
- growth inhibition ([9]; at 1.2 µM): -5%
- growth inhibition ([9]; at 3.7 µM): 3%
- growth inhibition ([9]; at 11.0 µM): 9%
- growth inhibition ([9]; at 33.0 µM): 15%
- growth inhibition ([9]; at 100.0 µM): 9%
- growth inhibition [10, 17]: 2%
- growth inhibition [10, 18]: 51%
- growth inhibition ([10]; at 50.0 µM): 20.4%
- growth inhibition ([11]; at 1.2 µM): -5%
- growth inhibition ([11]; at 3.7 µM): -1%
- growth inhibition [11, 17]: 19%
- growth inhibition ([11]; at 11.0 µM): 3%
- growth inhibition ([11]; at 33.0 µM): 3%
- growth inhibition [11, 18]: 30%
- growth inhibition ([11]; at 50.0 µM): 70.5% (active)
- growth inhibition ([11]; at 100.0 µM): 18%
- growth inhibition ([12]; at 1.2 µM): 2%
- growth inhibition ([12]; at 3.7 µM): 0%
- growth inhibition ([12]; at 11.0 µM): 8%
- growth inhibition ([12]; at 33.0 µM): 12%
- growth inhibition ([12]; at 100.0 µM): 13%
- growth inhibition ([13]; at 1.2 µM): 3%
- growth inhibition ([13]; at 3.7 µM): 1%
- growth inhibition ([13]; at 11.0 µM): 6%
- growth inhibition ([13]; at 33.0 µM): 20%
- growth inhibition ([13]; at 100.0 µM): 26%
- growth inhibition ([14]; at 1.2 µM): 1%
- growth inhibition ([14]; at 3.7 µM): 1%
- growth inhibition ([14]; at 11.0 µM): 10%
- growth inhibition ([14]; at 33.0 µM): 19%
- growth inhibition ([14]; at 100.0 µM): 23%
- growth inhibition [15, 17]: 23%
- growth inhibition [15, 18]: 81% (active)
- growth inhibition ([15]; at 50.0 µM): 48.6%
- growth inhibition ([16]; at 1.2 µM): 2%
- growth inhibition ([16]; at 3.7 µM): -12%
- growth inhibition ([16]; at 11.0 µM): 10%
- growth inhibition ([16]; at 33.0 µM): 36%
- growth inhibition ([16]; at 100.0 µM): 61%

Compound: Cc1ccc2nc(-c3cccc([N+](=O)[O-])c3)oc(=O)c2c1
- growth inhibition ([1]; at 1.2 µM): 3%
- growth inhibition ([1]; at 3.7 µM): 6%
- growth inhibition ([1]; at 11.0 µM): 1%
- growth inhibition ([1]; at 33.0 µM): -4%
- growth inhibition ([1]; at 100.0 µM): -10%
- growth inhibition ([2]; at 1.2 µM): -7%
- growth inhibition ([2]; at 3.7 µM): -3%
- growth inhibition ([2]; at 11.0 µM): -6%
- growth inhibition ([2]; at 33.0 µM): -15%
- growth inhibition ([2]; at 100.0 µM): -20%
- growth inhibition ([3]; at 1.2 µM): -12%
- growth inhibition ([3]; at 3.7 µM): 12%
- growth inhibition ([3]; at 11.0 µM): 18%
- growth inhibition ([3]; at 33.0 µM): 15%
- growth inhibition ([3]; at 100.0 µM): 27%
- growth inhibition ([4]; at 1.2 µM): -29%
- growth inhibition ([4]; at 3.7 µM): -25%
- growth inhibition ([4]; at 11.0 µM): -25%
- growth inhibition ([4]; at 33.0 µM): -26%
- growth inhibition ([4]; at 100.0 µM): -18%
- growth inhibition ([5]; at 1.2 µM): -21%
- growth inhibition ([5]; at 3.7 µM): -19%
- growth inhibition [5, 17]: 31%
- growth inhibition ([5]; at 11.0 µM): -34%
- growth inhibition ([5]; at 33.0 µM): -31%
- growth inhibition [5, 18]: 62%
- growth inhibition ([5]; at 50.0 µM): 14.2%
- growth inhibition ([5]; at 100.0 µM): -30%
- growth inhibition ([6]; at 1.2 µM): -57%
- growth inhibition ([6]; at 3.7 µM): -57%
- growth inhibition [6, 17]: 39%
- growth inhibition ([6]; at 11.0 µM): -62%
- growth inhibition ([6]; at 33.0 µM): -53%
- growth inhibition [6, 18]: 75% (active)
- growth inhibition ([6]; at 50.0 µM): 11.8%
- growth inhibition ([6]; at 100.0 µM): -70%
- growth inhibition ([7]; at 1.2 µM): -10%
- growth inhibition ([7]; at 3.7 µM): -6%
- growth inhibition ([7]; at 11.0 µM): -4%
- growth inhibition ([7]; at 33.0 µM): -19%
- growth inhibition ([7]; at 100.0 µM): -16%
- growth inhibition [8, 17]: -14%
- growth inhibition [8, 18]: 33%
- growth inhibition ([8]; at 50.0 µM): 27.6%
- growth inhibition ([9]; at 1.2 µM): 15%
- growth inhibition ([9]; at 3.7 µM): 22%
- growth inhibition ([9]; at 11.0 µM): 20%
- growth inhibition ([9]; at 33.0 µM): 9%
- growth inhibition ([9]; at 100.0 µM): 8%
- growth inhibition [10, 17]: 43%
- growth inhibition [10, 18]: 59%
- growth inhibition ([10]; at 50.0 µM): 13.2%
- growth inhibition ([11]; at 1.2 µM): -23%
- growth inhibition ([11]; at 3.7 µM): -23%
- growth inhibition [11, 17]: 33%
- growth inhibition ([11]; at 11.0 µM): -24%
- growth inhibition ([11]; at 33.0 µM): -5%
- growth inhibition [11, 18]: 75% (active)
- growth inhibition ([11]; at 50.0 µM): 53.7%
- growth inhibition ([11]; at 100.0 µM): -36%
- growth inhibition ([12]; at 1.2 µM): -22%
- growth inhibition ([12]; at 3.7 µM): -19%
- growth inhibition ([12]; at 11.0 µM): -26%
- growth inhibition ([12]; at 33.0 µM): -32%
- growth inhibition ([12]; at 100.0 µM): -24%
- growth inhibition ([13]; at 1.2 µM): -6%
- growth inhibition ([13]; at 3.7 µM): -2%
- growth inhibition ([13]; at 11.0 µM): -17%
- growth inhibition ([13]; at 33.0 µM): -17%
- growth inhibition ([13]; at 100.0 µM): -14%
- growth inhibition ([14]; at 1.2 µM): -20%
- growth inhibition ([14]; at 3.7 µM): -16%
- growth inhibition ([14]; at 11.0 µM): -19%
- growth inhibition ([14]; at 33.0 µM): -18%
- growth inhibition ([14]; at 100.0 µM): -11%
- growth inhibition [15, 17]: 34%
- growth inhibition [15, 18]: 67%
- growth inhibition ([15]; at 50.0 µM): 14.7%
- growth inhibition ([16]; at 1.2 µM): -14%
- growth inhibition ([16]; at 3.7 µM): -4%
- growth inhibition ([16]; at 11.0 µM): -19%
- growth inhibition ([16]; at 33.0 µM): -28%
- growth inhibition ([16]; at 100.0 µM): -42%
